Screening data from PubChem.
PNC inhibitor: blocks assembly of the perinucleolar compartment; 140,000 tested, 3.1% active; PC3M PTB-GFP, PNC prevalence imaging, 16 h; active compounds read low; activity change (PNC), negative = inhibition, % at 10 µM;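 active = readout at or below -70, meaning at least 70% loss of cells showing the perinucleolar compartment, a nuclear body marking cancer cells; inconclusive = readout between -30 and a set limit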
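PC3M cells stably expressing PTB-GFP, 750–1000 cells/well, treated 16 h at 37 °C with compound (23 nl of library stock), in duplicate. After paraformaldehyde fixation and Hoechst stain, imaged at 20x; PNC prevalence scored by image analysis.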
ALOX15B inhib: blocks human 15-lipoxygenase 2 activity. O15296. purified 15hLO-2, xylenol orange hydroperoxide absorbance. Potency, µM (highest dose often 57.1 µM), hits mostly inhibitors. 110,000 tested, 0.56% active. AID 881; also: nearly all actives have a fitted effect of over 60% in size
Target sequence (O15296 whole entry, looked up): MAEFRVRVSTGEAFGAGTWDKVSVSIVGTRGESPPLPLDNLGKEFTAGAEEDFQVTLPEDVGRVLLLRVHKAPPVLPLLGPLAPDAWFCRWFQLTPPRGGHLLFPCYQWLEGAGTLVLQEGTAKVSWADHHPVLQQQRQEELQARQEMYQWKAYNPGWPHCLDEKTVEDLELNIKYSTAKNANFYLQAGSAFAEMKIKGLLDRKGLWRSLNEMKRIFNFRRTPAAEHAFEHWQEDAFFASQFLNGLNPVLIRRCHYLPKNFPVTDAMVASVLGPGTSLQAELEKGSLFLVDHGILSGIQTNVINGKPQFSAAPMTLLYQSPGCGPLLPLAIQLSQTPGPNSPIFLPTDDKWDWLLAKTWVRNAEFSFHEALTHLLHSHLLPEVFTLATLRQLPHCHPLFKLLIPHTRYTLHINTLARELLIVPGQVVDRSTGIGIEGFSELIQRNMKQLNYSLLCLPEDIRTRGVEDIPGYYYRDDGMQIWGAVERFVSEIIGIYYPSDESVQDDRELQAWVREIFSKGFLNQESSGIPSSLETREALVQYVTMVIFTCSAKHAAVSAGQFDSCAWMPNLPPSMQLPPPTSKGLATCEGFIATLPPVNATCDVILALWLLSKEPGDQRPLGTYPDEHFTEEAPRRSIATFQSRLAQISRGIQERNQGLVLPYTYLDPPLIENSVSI
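Enzyme 50 nM, AA 45 uM, 25 mM Hepes pH 7.5 + 0.01% Triton X-100; cpd preinc 15 min RT, rxn 90 min RT; stop/detect with 200 uM XO + 300 uM Fe(II) in 50 mM H2SO4, 30 min; A573/A405.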
12-hLO inh: 12-hLO (ALOX12) enzyme inhibition | P18054 | purified 12-hLO, xylenol orange hydroperoxide absorbance | Potency, µM (doses to about 57.1 µM), actives largely listed as inhibitors | 150,000 tested, 0.12% active | AID 1452; also: nearly all actives have a fitted effect of over 55% in size
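Xylenol orange chromogenic assay: hydroperoxide from 12hLO oxidises Fe(II), giving red-shifted Fe(III)-XO absorbance. Conditions: 150 nM enzyme, 40 uM arachidonic acid, 25 mM Hepes pH 7.0, 0.01% Triton X-100, 30 min, room temperature.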
Numbers stand for hits; n = inactive; u = inconclusive; x = not tested or not shown; [ ] = dose if it differs, or a comment. Rows were chosen to be rich in hits. Some 3.2% of all compounds tested hit in one or more screens of this group. Unless noted, calls follow the shape of the dose curve; as a rule, active = well fitted curve in the direction sought with a large enough effect; inconclusive = small, poorly fitted or top-dose-only effect, or another doubt; inactive = no such curve, though single readings can be large; an effect the other way counts as inactive or inconclusive.

SMILES	PNC inhibitor	ALOX15B inhib	12-hLO inh
N[C@H](C(=O)O)c1cc(O)cc(O)c1	x	n	n
O=C(O)C1CC=CCC1C(=O)Nc1ccc2c(c1)OCCO2 (stereo unspecified)	-119	x	n
O=C(c1cc(-c2cccc(O)c2)on1)N1CCOCC1	-84.7	n	n
COc1cc(OC)c2nc(C)c3c(c2c1)N(c1ccc(O)cc1)CC3	n	x	n
COC(=O)c1ccc(CSc2nnc(Nc3ccc(C)cc3)s2)o1	n	n	n
CCn1cc(C(=O)NCc2ccco2)c2cc(OC)c(OC)cc2c1=O	u	x	n
CCOC(=O)C1CCN(CC(=O)Nc2cc(C)nn2-c2nc3ccccc3s2)CC1	n	n	n
CC12CCC(C(=O)Nc3ccccc3Cl)(C(Br)C1=O)C2(C)C (stereo unspecified)	n	x	n
Cc1nn(-c2ccccc2)c(N)c1N=Nc1ccccc1	n	x	n
CCNC(=O)C(=O)NCC1OCCCN1S(=O)(=O)c1cccs1 (stereo unspecified)	n	x	n
CCOC(=O)N1CCN(S(=O)(=O)c2ccc(C(=O)Nc3nc4ccc(F)cc4s3)cc2)CC1	n	n	n
CCCCS(=O)CC(COc1ccc(Cl)cc1)OC(=O)c1ccccc1 (stereo unspecified)	-119	n	u
COc1cc(NS(C)(=O)=O)ccc1Cc1c2ccccc2nc2ccccc12	x	n	n
O=C(CCC1COc2ccccc2O1)NCC1COc2ccccc2O1 (stereo unspecified)	-100.0	x	n
CSc1nnc(-c2sc3cc(C(F)(F)F)cnc3c2-c2ccccc2)n1C	n	n	n
CCOC(=O)NCC(C#CCN(CC)CC)N(CC)CC (stereo unspecified)	-92.8	n	n
COc1ccccc1NC(=O)CNC(=O)c1ccccc1C	-108.1	n	n
CC(=O)N1CCC2(CC1)CN(c1ccccc1)C2	x	n	n
COC(=O)c1ccccc1N/C=C1\CCc2c(c(C)nn2-c2ccccn2)C1=O	u	2.5µM	n
CCc1nnc(NC(=O)CSc2nnc3c(C)cc4c(C)ccc(C)c4n23)s1	-113	x	n
CC1CCN(c2nc(-c3ccco3)c3c(c2C#N)CC(C)(C)OC3)CC1	n	u	n
NCCOc1ccccc1Cc1ccccc1	n	n	n
CCN(CC)C(=O)CSc1nc2cccnc2n1-c1ccccc1OC	n	n	n
COc1ccccc1C(=O)Nc1ccc(C(=O)O)cc1	n	x	n
CCOC(=O)C1=NN(C(C)=O)C2(CC(=O)N(c3ccc(C)c(C)c3)C2=O)C1 (stereo unspecified)	n	x	n
SMILES	PNC inhibitor	ALOX15B inhib	12-hLO inh
CCCN1C(=O)c2cc(C(=O)NCc3cccs3)ccc2C1O (stereo unspecified)	n	n	n
CCN1CCCC1Cn1c(-c2ccccc2)nc2c(NCCOC)nc(C)nc21 (stereo unspecified)	x	n	n
COC(=O)c1[nH]c2ccc(F)cc2c1NC(=O)CCN1CCN(Cc2ccc3c(c2)OCO3)CC1	n	n	n
Cc1ccc(CN(Cc2ccco2)S(=O)(=O)c2ccc(S(=O)(=O)NCC3CCCO3)cc2)cc1 (stereo unspecified)	n	x	n
CCCC(=O)Nc1cccc(-c2nc3ccccc3o2)c1	-107	n	n
Cc1ccccc1-c1nc(CN2CCC(C(=O)NCc3cccs3)CC2)c(C)o1	n	n	n
COc1ccc(CCNc2nc(-c3sc(N)nc3C)cs2)cc1OC	-108	n	n
CCOC(=O)C1=C(c2ccccc2)c2cc(OC)ccc2OC1C(=O)OCC (stereo unspecified)	x	n[0.0915 µM]	n[0.00818 µM]
Cc1ccc(-c2cn3cccnc3n2)cc1NC(=O)c1c(-c2ccccc2Cl)noc1C	u	n	n
NC(=S)c1ccc[n+]([C@@H]2O[C@@H](COP(=O)([O-])OP(=O)(O)OC[C@@H]3O[C@@H](n4cnc5c(N)ncnc54)[C@@H](OP(=O)(O)O)[C@H]3O)[C@@H](O)[C@H]2O)c1	x	n	n
O=C(N1CCN(c2ccccn2)CC1)N1c2ccccc2Sc2ccccc21	-84.0	n	n
CCOC(=O)c1cc(-c2ccccc2)n(CC(=O)Nc2cccc(OC)c2)c1C	u	x	n
N#Cc1ccc(CN2CCCC3(CCN(C(=O)c4cc(C(F)(F)F)cc(C(F)(F)F)c4)CC3)C2)cc1	x	n	n
O=[N+]([O-])c1cccc(C2=N[C@@H](Cc3ccccc3)CO2)c1	x	n[0.0915 µM]	n[0.00818 µM]
COc1ccc(C2CC(C(F)(F)F)n3ncc(C(=O)NCc4cccnc4)c3N2)cc1OC (stereo unspecified)	-82	n	n
O=S(=O)(O)c1cc(O)c2c(N=Cc3ccccc3O)cc(S(=O)(=O)O)cc2c1	x	n[11.4 µM]	n[11.4 µM]
COc1ncc2ncc(=O)n(CCC#N)c2n1	x	n	n
[Cu].[O-]/N=C1/C(=[OH+])Nc2ccccc21.[O-]Nc1c(O)[nH]c2ccccc12	x	n[11.4 µM]	n[11.4 µM]
Cc1cc(C)c(S(=O)(=O)N(CC(=O)O)C2CCCCC2)c(C)c1	-97.3	n	n
CCN(CC)CCCN1C(=O)C(=O)/C(=C(/O)c2ccc3c(c2)OCCO3)C1c1ccco1 (stereo unspecified)	n	n	n
CCOC(=O)c1cc(-c2ccccc2)n(CC(=O)Nc2ccc(OC)c(OC)c2)c1C	-88.1	x	n
CCCCOc1cccc(OCC(=O)Nc2nc3ccccc3[nH]2)c1	n	x	n
C=CCn1c(CC#N)nnc1N1CCOCC1	-103	n	n
NC(=O)COc1ccc(=O)n(-c2ccccc2)n1	n	n	n
COC1=C(C(=O)c2ccccc2)C(=O)C2(CC=C(C)C)C[C@H](C(=O)OCC(F)(F)F)C(C)(C)[C@@]1(CC=C(C)C)C2=O (tested in a mixture with another compound)	x	x	n
SMILES	PNC inhibitor	ALOX15B inhib	12-hLO inh
O=C(NC1=NCCS1)C12CC3CC(C1)CC(C(=O)NC1=NCCS1)(C3)C2	n	n[2.29 µM]	n
Cc1noc(C)c1C(=O)N1CCC2(CC1)CN(C(=O)Nc1cccc(F)c1)C2	x	n	n
Cc1ccccc1N1C(=O)C(Cl)=C(N2CCN(c3ccccc3)CC2)C1=O	-84.9	n	n
CC(C)(C)NC(=O)Cn1c(SCC(=O)N2CCCCCC2)nc2ccccc21	-92	n	n
O=C1OCCC1Sc1nnc(-c2ccc(Br)cc2)o1 (stereo unspecified)	n	n	n
Cc1nn(-c2ccccc2)c(N2CCCC2)c1/C=N/NC(=O)c1ccccc1O	-103.8	x	n
Cc1cccn2c(=O)c3cc(C(=O)NCCCN4CCOCC4)n(C)c3nc12	-95.0	n	n
CCOC(=O)c1sc(NC(=O)c2cccc(S(=O)(=O)N3c4ccccc4CC3C)c2)cc1C (stereo unspecified)	-95.0	x	n
Cc1ccc(NC(=O)COC(=O)C(CC(C)C)N2C(=O)C3CC=CCC3C2=O)c(C)c1 (stereo unspecified)	-87	x	n
CC1CC2C3CCC4=CC(=O)C=C[C@@]4(C)[C@]3(F)C(O)C[C@]2(C)[C@]1(O)C(=O)COP(=O)(O)O (stereo partly specified)	x	n	n
CCc1ccc(-c2nc(CN3CCC(C(=O)NCc4ccccc4OC)CC3)c(C)o2)cc1	-98	n	n
COc1cc(C(=O)NNC2=CC(=O)CC(C)(C)C2)cc(OC)c1OC	u	x	n
Cc1ccc(NC(=O)COC(=O)c2ccc3c(c2)C(=O)N(CCc2ccccc2)C3=O)c(C)c1	n	x	n
CN(Cc1ccc(F)cc1)C(=O)COc1ccccc1-c1ccccc1	u	x	n
CC(NC(=O)CSc1nnc(-c2cc3cc(Cl)ccc3o2)n1C)c1ccccc1 (stereo unspecified)	-119	x	n
CCCn1c(-c2ccc(OC)cc2)nc2ccccc21	n	n	n
OC1(c2cccc(C(F)(F)F)c2)CCN(c2ncnc3c2[nH]c2ccc(F)cc23)CC1	n	n	18µM
C=CCNC(=O)COC(=O)c1ccc(Cl)c(S(=O)(=O)N(Cc2ccccc2)c2ccccc2)c1	n	x	n
Cc1cc(NC(=O)CN2CC(C)OC(C)C2)n(-c2nc3ccccc3s2)n1 (stereo unspecified)	-99.2	n	n
